The source made the active and inactive calls. Unless noted, the rule behind the calls is not given here.

Results on five compounds are retold here after PubChem BioAssay.

Assay [1] in a line: compounds binding Alexa647 anti-His antibody – biochemical, small-molecule microarray, 635 nm fluorescence, artefact control for SMM control protein annotation, primary screen (AID 1128).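 Note: score merges feature fluorescence with signal-to-noise for each printed compound spot.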 The note with it: higher = more signal.
The test system of assay [2] is Human papillomavirus type 1a E7 protein (residues 1-88). The experiment in a line: HPV1a E7 small-molecule binders, primary screen, biochemical, small-molecule microarray, residues 1-88, 635 nm (AID 1129). The note with it: small-molecule microarray binding, fluorescence 635 nm; higher = more signal.
Assay [3] has as its target Focal adhesion kinase 1 (Homo sapiens) (UniProt Q05397). The experiment in a line: PTK2 protein binding on printed compound slides – biochemical, small-molecule microarray, 635/667 nm fluorescence, BSA, DTT, primary screen (AID 1130).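 Note: composite of spot emission at 667 nm and signal to noise over triplicate slides.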 The note with it: 635 nm fluorescence, higher = more signal.
In assay [4] the test system is Fibrinogen (Alexa647-labelled). The experiment in a line: Alexa647-fibrinogen binding to printed small molecules – biochemical, small-molecule microarray, 635/667 nm fluorescence, artefact control for SMM control-protein annotation, profiling panel (AID 1131).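 Note: z-score merges 667 nm fluorescence with per-spot signal-to-noise over triplicate slides.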 The note with it: fibrinogen-A647 binding fluorescence, higher = more signal.
Assay [5] addresses Follistatin (Homo sapiens) (UniProt P19883). Nature of the assay: FST protein binding to printed compounds – biochemical, small-molecule microarray, 635/667 nm fluorescence, primary screen (AID 1132). The note with it: 635 nm fluorescence, higher = more signal.
In assay [6] the target is Fibroblast growth factor 2 (Homo sapiens) (UniProt P09038). The experiment in a line: basic fibroblast growth factor binding to printed compounds – biochemical, small-molecule microarray, 635/667 nm fluorescence, primary screen (AID 1133). Conditions: FGF2, fluorescence 635/667, higher = more signal.
Assay [7] is described as follows: JC-1 mitochondrial potential readout, lung cancer cells – cell-based, A549, JC-1 fluorescence, basal, 24 h, 100 nL, profiling panel (AID 1138).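 Note: A549 lung adenocarcinoma cells under basal conditions with no added stimulus; test concentration not given here.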 The note with it: higher = more signal.
A further assay concerns Lefty1. The experiment in a line: Lefty1 protein binding to printed compounds – biochemical, small-molecule microarray, 635/667 nm fluorescence, primary screen (AID 1139). The note with it: fluorescence 635/667, higher = more signal.
For assay [8], the system named is wheat germ agglutinin (Triticum aestivum), Alexa647-labelled. Nature of the assay: Alexa647-WGA lectin binding to printed small molecules – biochemical, small-molecule microarray, 635/667 nm fluorescence, artefact control for SMM control-protein annotation, profiling panel (AID 1140).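 Note: score merges 667 nm feature emission with signal to noise over triplicate slides.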 The note with it: WGA-A647 binding, 635 nm fluorescence, higher = more signal.
The target of assay [9] is Luciferin 4-monooxygenase (Photinus pyralis) (UniProt P08659). Nature of the assay: inhibition of purified Photinus pyralis luciferase – biochemical, luminescence, purified enzyme, 2006 set, primary screen (AID 1141).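 Note: cell-free assay with purified firefly luciferase at 100 ng per well in PBS; test concentration not given here.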 Conditions: purified firefly luciferase, SteadyGlo luminescence, 30 min; higher = more signal, called active from +8 up or from −8 down.
Assay [10] concerns Wnt5a (protein binding on small-molecule microarray). The experiment in a line: small molecules binding Wnt5a protein – biophysical, small-molecule microarray, 635/667 nm fluorescence, primary screen (AID 1142).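 Note: fluorescence read at 667 nm with signal to noise per printed feature.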 Conditions: 635 nm fluorescence, higher = more signal.
Assay [11] can be described thus: ATP-based viability of Huh7 replicon cells – cell-based, CellTiter-Glo luminescence, basal, 48 h, cytotoxicity control for HCV replication inhibitor project, primary screen (AID 1143).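 Note: Huh7 hepatoma cells carrying a hepatitis C replication reporter with no stimulus; test concentration not given here.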 Conditions: higher = more signal, called active from +8 up or from −8 down. (In general: Replicon systems follow genome replication, usually without infectious particles.)
The nature of assay [12]: Pseudomonas biofilm growth suppression – PAO1 strain, BacTiter-Glo luminescence, LB-PBS, primary screen (AID 1144). The note with it: P. aeruginosa PAO1 biofilm, 12 h, higher = more signal.
Assay [13] is described as follows: basal CRE-LacZ reporter activity in PC12 – cell-based, unstimulated, primary screen (AID 1145). Conditions: no forskolin, luminescence, 4.5 h, higher = more signal, called active from +8 up or from −8 down.
The nature of assay [14]: forskolin-driven CRE-LacZ activity in PC12 – cell-based, CRE-LacZ reporter, forskolin-stimulated, primary screen (AID 1146).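 Note: PC12 cells with 6xCRE LacZ reporter stimulated by forskolin 10 µM; beta-galactosidase reporter signal reflecting CREB driven transcription.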 Conditions: luminescence, 4.5 h, higher = more signal, called active from +8 up or from −8 down.
The target in assay [15] is Streptavidin (Streptomyces avidinii) (UniProt P22629). Nature of the assay: compounds binding control protein streptavidin – biophysical, small-molecule microarray, 635/667 nm fluorescence, artefact control for SMM compound annotation, primary screen (AID 1147).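 Note: signal reflects streptavidin binding to arrayed compounds as a control protein.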 Conditions: higher = more signal.
The nature of assay [16]: probe aInhba binding on compound microarray – biochemical, small-molecule microarray, 635/667 nm fluorescence, primary screen (AID 1148).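 Note: score merges 667nm spot fluorescence with signal-to-noise for antibody binding to printed compounds.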 The note with it: higher = more signal.
Assay [17] addresses Torsin-1A (Homo sapiens) (UniProt O14656). Nature of the assay: TOR1A wild-type binding on microarray – cell lysate, small-molecule microarray, lysate, 635/667 nm, primary screen (AID 1149). The note with it: COS7 hTOR1A-WT lysate, 635 nm fluorescence, higher = more signal.
For assay [18] the target is unchanged. The experiment in a line: torsin A mutant lysate binding on microarrays – cell lysate, small-molecule microarray, COS7 lysate, 635/667 nm fluorescence, primary screen (AID 1150).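 Note: score pools 667 nm emission and signal to noise measuring lysate protein binding.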 The note with it: COS7 hTOR1A mutant lysate, 635 nm fluorescence, higher = more signal.
Assay [19] relates to Sonic hedgehog protein (Shh). Nature of the assay: Sonic hedgehog microarray binding compounds – biochemical, small-molecule microarray, 635/667 nm fluorescence, primary screen (AID 1151).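 Note: Shh protein binding to compounds spotted on small-molecule microarray slides; score combines spot fluorescence intensity with signal-to-noise across triplicate slides.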 Conditions: 635 nm fluorescence, higher = more signal.

Sequence of Follistatin (Homo sapiens) (P19883 whole entry, looked up): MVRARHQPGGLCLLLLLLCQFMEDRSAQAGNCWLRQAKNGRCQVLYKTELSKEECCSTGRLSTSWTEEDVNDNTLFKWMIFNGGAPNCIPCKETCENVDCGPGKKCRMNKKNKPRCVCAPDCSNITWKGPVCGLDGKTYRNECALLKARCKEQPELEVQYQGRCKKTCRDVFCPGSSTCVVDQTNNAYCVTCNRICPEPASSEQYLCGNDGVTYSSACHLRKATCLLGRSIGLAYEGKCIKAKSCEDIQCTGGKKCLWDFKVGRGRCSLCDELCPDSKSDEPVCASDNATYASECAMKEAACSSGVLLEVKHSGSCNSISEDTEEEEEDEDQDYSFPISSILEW
Sequence of Streptavidin (Streptomyces avidinii) (P22629 whole entry, looked up): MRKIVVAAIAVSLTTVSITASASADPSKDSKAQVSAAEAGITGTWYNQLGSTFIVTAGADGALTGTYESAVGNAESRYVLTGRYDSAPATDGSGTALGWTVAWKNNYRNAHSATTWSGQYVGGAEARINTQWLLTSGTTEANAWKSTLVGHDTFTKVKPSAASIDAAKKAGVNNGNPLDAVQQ
Sequence of Luciferin 4-monooxygenase (Photinus pyralis) (P08659 whole entry, looked up): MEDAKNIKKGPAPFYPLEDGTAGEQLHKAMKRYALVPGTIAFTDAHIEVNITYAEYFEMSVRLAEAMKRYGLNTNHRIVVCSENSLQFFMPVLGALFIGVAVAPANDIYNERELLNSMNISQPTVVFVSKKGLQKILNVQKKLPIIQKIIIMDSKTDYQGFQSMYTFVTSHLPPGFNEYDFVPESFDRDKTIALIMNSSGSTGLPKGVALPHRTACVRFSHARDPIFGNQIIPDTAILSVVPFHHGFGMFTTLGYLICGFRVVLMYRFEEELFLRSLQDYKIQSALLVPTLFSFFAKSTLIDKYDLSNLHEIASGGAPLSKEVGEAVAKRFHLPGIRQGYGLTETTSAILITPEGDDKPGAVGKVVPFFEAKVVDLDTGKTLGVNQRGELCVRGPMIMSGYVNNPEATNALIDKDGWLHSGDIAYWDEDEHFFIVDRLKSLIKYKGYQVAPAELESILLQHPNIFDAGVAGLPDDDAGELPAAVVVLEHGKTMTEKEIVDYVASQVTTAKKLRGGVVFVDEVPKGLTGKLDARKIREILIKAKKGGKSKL
Sequence of Torsin-1A (Homo sapiens) (O14656 whole entry, looked up): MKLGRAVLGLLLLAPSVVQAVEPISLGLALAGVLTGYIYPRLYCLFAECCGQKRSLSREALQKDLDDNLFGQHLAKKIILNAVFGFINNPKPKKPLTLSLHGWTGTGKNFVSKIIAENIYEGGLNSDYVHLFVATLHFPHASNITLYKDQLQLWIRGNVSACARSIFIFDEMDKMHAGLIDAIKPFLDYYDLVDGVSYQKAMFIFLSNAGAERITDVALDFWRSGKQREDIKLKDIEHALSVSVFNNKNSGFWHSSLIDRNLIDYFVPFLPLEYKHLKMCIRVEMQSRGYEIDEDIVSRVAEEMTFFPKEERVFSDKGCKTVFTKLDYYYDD
Sequence of Fibroblast growth factor 2 (Homo sapiens) (P09038 whole entry, looked up): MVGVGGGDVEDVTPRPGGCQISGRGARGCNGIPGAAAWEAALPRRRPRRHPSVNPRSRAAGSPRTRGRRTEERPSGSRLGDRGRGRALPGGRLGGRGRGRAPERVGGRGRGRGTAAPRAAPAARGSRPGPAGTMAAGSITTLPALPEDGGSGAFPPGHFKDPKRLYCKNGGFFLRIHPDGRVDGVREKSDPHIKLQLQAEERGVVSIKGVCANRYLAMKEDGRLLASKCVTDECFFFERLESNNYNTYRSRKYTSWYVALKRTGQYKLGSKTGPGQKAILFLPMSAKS
Sequence of Focal adhesion kinase 1 (Homo sapiens) (Q05397 whole entry, looked up): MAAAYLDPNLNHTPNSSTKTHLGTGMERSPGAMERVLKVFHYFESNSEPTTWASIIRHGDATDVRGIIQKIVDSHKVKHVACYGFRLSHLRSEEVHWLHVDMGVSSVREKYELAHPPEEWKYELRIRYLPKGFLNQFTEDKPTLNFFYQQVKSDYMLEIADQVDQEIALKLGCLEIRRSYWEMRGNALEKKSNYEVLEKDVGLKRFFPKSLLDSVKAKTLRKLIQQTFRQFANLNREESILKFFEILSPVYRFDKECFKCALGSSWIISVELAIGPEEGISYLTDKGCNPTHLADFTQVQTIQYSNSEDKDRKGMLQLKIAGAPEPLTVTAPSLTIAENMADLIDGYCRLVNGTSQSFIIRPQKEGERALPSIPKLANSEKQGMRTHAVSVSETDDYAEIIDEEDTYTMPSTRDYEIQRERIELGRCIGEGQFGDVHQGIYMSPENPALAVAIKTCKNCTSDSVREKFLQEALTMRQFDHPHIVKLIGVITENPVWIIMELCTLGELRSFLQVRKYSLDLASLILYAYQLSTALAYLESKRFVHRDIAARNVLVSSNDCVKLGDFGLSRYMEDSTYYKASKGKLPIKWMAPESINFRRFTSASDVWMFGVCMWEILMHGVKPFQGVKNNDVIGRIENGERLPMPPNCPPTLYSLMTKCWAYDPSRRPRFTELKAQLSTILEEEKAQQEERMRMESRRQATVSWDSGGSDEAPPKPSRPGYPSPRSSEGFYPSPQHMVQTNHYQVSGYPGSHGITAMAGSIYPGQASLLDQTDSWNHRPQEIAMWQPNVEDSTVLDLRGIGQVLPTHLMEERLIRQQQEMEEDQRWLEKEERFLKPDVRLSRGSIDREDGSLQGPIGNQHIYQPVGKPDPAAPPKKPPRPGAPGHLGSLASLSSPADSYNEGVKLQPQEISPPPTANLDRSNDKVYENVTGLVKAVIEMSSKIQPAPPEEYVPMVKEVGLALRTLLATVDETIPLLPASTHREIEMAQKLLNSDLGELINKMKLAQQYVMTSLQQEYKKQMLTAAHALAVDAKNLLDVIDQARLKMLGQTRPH

Take `CCN(CC)c1ccc(N2CC=CC34O[C@@H]5C=CCOC(=O)[C@@H]5[C@H]3C(=O)N(CCCO)[C@@H]4C2=O)cc1` (stereo not given in full): the composite z-score is 1.53 in [1]; -1.05 in assay [2]; -0.0534 in assay [3]; -0.973 in assay [4]; -0.658 in [5]; -0.576 in [6]. In addition, the composite z-score in the assay with Lefty1 is -0.923; in assay [8] it was -0.245; in assay [10] it was -0.121; in [15], -1.39; in assay [16] it was -0.128; with Torsin-1A (Homo sapiens) [17], 0.0507. The composite z-score with Torsin-1A (Homo sapiens) [18] was 2.46; in assay [19] it was -0.0981. The z-score in assay [7] was -0.125; in assay [9], -0.803 (inactive); in assay [11] it was -2.34 (inactive); in [12], -0.527 (inactive); in assay [13], -0.228 (inactive); in assay [14] it was -0.905 (inactive).

Take `COc1ccc(C(O)C2C=CC3C(=O)N(C)C(=O)C3N2Nc2ccc([N+](=O)[O-])cc2[N+](=O)[O-])cc1OCc1ccccc1` (stereo not given): the composite z-score in [1] was 1.05; in assay [2], 1.19; in assay [3] it was 0.368; in assay [4] it was 0.545; in assay [5], 0.699; in [6] it was -0.0627. Further, the composite z-score was found to be 0.0695 in the assay on Lefty1; 1.15 in [8]; 0.477 in assay [10]; 0.171 in [15]; 0.566 in assay [16]; 0.255 in the assay with Torsin-1A (Homo sapiens) [17]. Further, the composite z-score with Torsin-1A (Homo sapiens) [18] was 0.387; in [19], -0.105. Moreover, the z-score in [7] is 0.552; in assay [9], 0.0945 (inactive); in [11], 0.351 (inactive); in [12], 0.967 (inactive); in [13], 0.243 (inactive); in [14], 0.706 (inactive).

Regarding `CCOC(=O)C1=C(C(=O)OCC)N(S(=O)(=O)CC[Si](C)(C)C)[C@H](c2ccccc2)CC1`, the composite z-score in assay [1] is 0.171; in assay [2], 1.17; in [3], -0.069; in [4], 0.837; in [5], 0.761; in [6] it was -0.0502. The composite z-score in the assay with Lefty1 is 0.566; in assay [8], 1.1; in assay [10] it was 0.263; in assay [15], 0.955; in assay [16], 0.131; with Torsin-1A (Homo sapiens) [17], 0.454. Further, the figures for the composite z-score (with Torsin-1A (Homo sapiens) [18]; in assay [19]) were 0.476 and -0.424, respectively. For the same compound, the z-score in [7] was 2.54; in [9] it was 1.01 (inactive); in assay [11], -4.45 (inactive); in assay [12], 0.338 (inactive); in assay [13], 0.229 (inactive); in [14] it was 0.207 (inactive).

Consider `[N-]=[N+]=NCc1ccccc1[C@H]1OC(c2ccc(OCCCO)cc2)=N[C@@]1(Cc1ccccc1)C(=O)N1CCOCC1`, for which the composite z-score turned out to be 1.44 in assay [1]; 1.26 in assay [2]; 0.46 in [3]; 0.992 in [4]; 0.25 in [5]; 1.48 in assay [6]. For the same compound, the composite z-score is -0.155 with Lefty1; 0.723 in assay [8]; 0.896 in assay [10]; 1.08 in assay [15]; 0.355 in [16]; 1.47 with Torsin-1A (Homo sapiens) [17]. The composite z-score with Torsin-1A (Homo sapiens) [18] is 1.17; in assay [19] it was -0.346. The z-score is 0.343 in assay [7]; -0.372 (inactive) in assay [9]; -3.73 (inactive) in assay [11]; -0.78 (inactive) in assay [12]; 2.02 (inactive) in [13]; -0.227 (inactive) in assay [14].

On to `CCOC(=O)C[C@H]1[C@H](OC(=O)Cc2ccc3c(c2)OCO3)[C@@H](NC(=O)c2ccccc2)c2cc(OCCCO)ccc2N1C(=O)Cc1ccc(OC)cc1`, for which the composite z-score in assay [1] was 0.752; in assay [2] it was 0.263; in assay [3], 0.161; in assay [4], 0.792; in assay [5], 0.19; in assay [6], -0.027. Further, the composite z-score with Lefty1 is 0.305; in assay [8], 0.674; in assay [10], -0.0328; in [15], 0.662; in [16], -0.045; in the assay with Torsin-1A (Homo sapiens) [17], 0.693. Moreover, the composite z-score was 0.749 with Torsin-1A (Homo sapiens) [18] and -0.256 in assay [19]. In addition, the z-score in assay [7] was 0.291; in assay [9], 0.296 (inactive); in assay [11], -1.82 (inactive); in [12], -1.04 (inactive); in assay [13], 2.31 (inactive); in assay [14], -0.789 (inactive).
